# Reference: PubChem BioAssay (NCATS)
# Results filed as inconclusive are left out. A call without a number means that no potency is given here. Activity calls are given as the source filed them. Calls follow the shape of the dose curve; as a rule, active = well fitted curve in the direction sought with a large enough effect; inconclusive = small, poorly fitted or top-dose-only effect, or another doubt; inactive = no such curve, though single readings can be large or run the other way.
# Experiment: qHTS for differential inhibitors of proliferation of Plasmodium falciparum line GB4 (AID 1816);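 also: parasite growth measured after 72 h incubation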
# Details: Potency: Plasmodium falciparum GB4 proliferation inhibition; series mostly up to 28.7 µM
# Potency is read from the fitted curve at half-maximal effect.
row,SMILES,Potency
1,CN1CCN(CC(=O)N2c3ccccc3C(=O)Nc3cccnc32)CC1,inactive
2,CCc1cccc(N(C)C(N)=Nc2cccc3ccccc23)c1,10 µM (active)
3,CC(=O)OCC1=C(C(=O)O)N2C(=O)[C@@H](NC(=O)Cc3cccs3)[C@H]2SC1,inactive
4,CC(=O)[C@]1(O)Cc2c(O)c3c(c(O)c2[C@@H](O[C@H]2C[C@H](N)[C@H](O)[C@H](C)O2)C1)C(=O)c1ccccc1C3=O,1.12 µM (active)
5,O=C(CCCN1CCC(O)(c2cccc(C(F)(F)F)c2)CC1)c1ccc(F)cc1,3.16 µM (active)
6,CN(C)C(=O)Oc1cccc([N+](C)(C)C)c1,inactive
7,CC(C)(C)NCC(O)c1cc(O)cc(O)c1 (configuration not stated),inactive
8,C[C@H](CS)C(=O)N1CCC[C@H]1C(=O)O,inactive

# Experiment: qHTS for differential inhibitors of proliferation of Plasmodium falciparum line 3D7 (AID 1876)
# Details: P. falciparum 3D7 proliferation inhibition; series mostly up to 28.7 µM
row,SMILES,Potency
1,CCCNC(C)C(=O)Nc1ccccc1C (configuration not stated),inactive
2,CN(C)C(=O)Oc1ccc[n+](C)c1,inactive
3,C[C@]12C=CC(=O)C=C1CC[C@H]1[C@@H]3C[C@@H](O)[C@](O)(C(=O)CO)[C@@]3(C)C[C@H](O)[C@@]12F,inactive
4,C[n+]1cc2c3c(ccc2c2ccc4cc5c(cc4c21)OCO5)OCO3,2.82 µM (active)
5,Nc1ncn([C@@H]2O[C@H](CO)[C@@H](O)[C@H]2O)c(=O)n1,inactive
6,CN(C)C/C=C(/c1ccc(Br)cc1)c1cccnc1,10 µM (active)
7,CCOC(=O)C1=C(C)NC(C)=C(C(=O)OC)C1c1cccc(Cl)c1Cl (configuration not stated),8.91 µM (active)
8,C[N+](C)(C)CCOC(=O)CCC(=O)OCC[N+](C)(C)C,inactive
9,Cc1nc2c([nH]1)c(=O)n(C)c(=O)n2Cc1ccco1,inactive
10,OCCN1CCN(CC/C=C2/c3ccccc3Sc3ccc(C(F)(F)F)cc32)CC1,2.51 µM (active)
11,CCC(=O)c1ccc2c(c1)N(CCCN(C)C)c1ccccc1S2,10 µM (active)
12,NS(=O)(=O)c1cc2c(cc1Cl)NC(C1CC3C=CC1C3)NS2(=O)=O (configuration not stated),inactive
13,C[C@]12CCC(=O)C=C1CC[C@@H]1[C@@H]2C(=O)C[C@@]2(C)[C@H]1CC[C@]2(O)C(=O)CO,inactive
14,NC(=O)c1ncn([C@@H]2O[C@H](CO)[C@@H](O)[C@H]2O)c1O,inactive
15,CN1CCN(CC(=O)N2c3ccccc3C(=O)Nc3cccnc32)CC1,inactive
16,Cc1nnc(SCC2=C(C(=O)O)N3C(=O)[C@@H](NC(=O)Cn4cnnn4)[C@H]3SC2)s1,inactive
17,CCc1cccc(N(C)C(N)=Nc2cccc3ccccc23)c1,12.6 µM (active)
18,CC(=O)OCC1=C(C(=O)O)N2C(=O)[C@@H](NC(=O)Cc3cccs3)[C@H]2SC1,inactive
19,CC(=O)[C@]1(O)Cc2c(O)c3c(c(O)c2[C@@H](O[C@H]2C[C@H](N)[C@H](O)[C@H](C)O2)C1)C(=O)c1ccccc1C3=O,0.708 µM (active)
20,O=C(CCCN1CCC(O)(c2cccc(C(F)(F)F)c2)CC1)c1ccc(F)cc1,3.55 µM (active)
21,CN(C)C(=O)Oc1cccc([N+](C)(C)C)c1,inactive
22,CC(C)(C)NCC(O)c1cc(O)cc(O)c1 (configuration not stated),inactive
23,C[C@H](CS)C(=O)N1CCC[C@H]1C(=O)O,inactive

# Experiment: qHTS for differential inhibitors of proliferation of Plasmodium falciparum line D10 (AID 1877);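 also: parasites grown with compound for 72 h before DNA staining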
# Details: series mostly up to 28.7 µM
row,SMILES,Potency
1,CCCNC(C)C(=O)Nc1ccccc1C (configuration not stated),inactive
2,CN(C)C(=O)Oc1ccc[n+](C)c1,inactive
3,C[C@]12C=CC(=O)C=C1CC[C@H]1[C@@H]3C[C@@H](O)[C@](O)(C(=O)CO)[C@@]3(C)C[C@H](O)[C@@]12F,inactive
4,C[n+]1cc2c3c(ccc2c2ccc4cc5c(cc4c21)OCO5)OCO3,3.55 µM (active)
5,Nc1ncn([C@@H]2O[C@H](CO)[C@@H](O)[C@H]2O)c(=O)n1,inactive
6,CN(C)C/C=C(/c1ccc(Br)cc1)c1cccnc1,11.2 µM (active)
7,CCOC(=O)C1=C(C)NC(C)=C(C(=O)OC)C1c1cccc(Cl)c1Cl (configuration not stated),15.8 µM (active)
8,C[N+](C)(C)CCOC(=O)CCC(=O)OCC[N+](C)(C)C,inactive
9,COc1ccc([C@@H]2Sc3ccccc3N(CCN(C)C)C(=O)[C@@H]2OC(C)=O)cc1,inactive
10,Cc1nc2c([nH]1)c(=O)n(C)c(=O)n2Cc1ccco1,inactive
11,OCCN1CCN(CC/C=C2/c3ccccc3Sc3ccc(C(F)(F)F)cc32)CC1,12.6 µM (active)
12,CCC(=O)c1ccc2c(c1)N(CCCN(C)C)c1ccccc1S2,17.8 µM (active)
13,NS(=O)(=O)c1cc2c(cc1Cl)NC(C1CC3C=CC1C3)NS2(=O)=O (configuration not stated),inactive
14,CSc1ccc(C(=O)c2[nH]c(=O)[nH]c2C)cc1,inactive
15,C[C@]12CCC(=O)C=C1CC[C@@H]1[C@@H]2C(=O)C[C@@]2(C)[C@H]1CC[C@]2(O)C(=O)CO,inactive
16,NC(=O)c1ncn([C@@H]2O[C@H](CO)[C@@H](O)[C@H]2O)c1O,inactive
17,Cc1nnc(SCC2=C(C(=O)O)N3C(=O)[C@@H](NC(=O)Cn4cnnn4)[C@H]3SC2)s1,inactive
18,CCc1cccc(N(C)C(N)=Nc2cccc3ccccc23)c1,14.1 µM (active)
19,Brc1c(NC2=NCCN2)ccc2nccnc12,inactive
20,CC(=O)OCC1=C(C(=O)O)N2C(=O)[C@@H](NC(=O)Cc3cccs3)[C@H]2SC1,inactive
21,CC(=O)[C@]1(O)Cc2c(O)c3c(c(O)c2[C@@H](O[C@H]2C[C@H](N)[C@H](O)[C@H](C)O2)C1)C(=O)c1ccccc1C3=O,1.26 µM (active)
22,CN(C)CC[C@@H](c1ccc(Br)cc1)c1ccccn1,inactive
23,O=C(CCCN1CCC(O)(c2cccc(C(F)(F)F)c2)CC1)c1ccc(F)cc1,12.6 µM (active)
24,CN(C)C(=O)Oc1cccc([N+](C)(C)C)c1,inactive
25,CC(C)(C)NCC(O)c1cc(O)cc(O)c1 (configuration not stated),inactive
26,C[C@H](CS)C(=O)N1CCC[C@H]1C(=O)O,inactive
